# Experimental data: PubChem BioAssay
# Active and inactive are the calls of the source. Unless noted, the rule behind the calls is not given here.
# Key:
# [1] = system: Wnt5a (protein binding on small-molecule microarray); assay: small molecules binding Wnt5a protein – biophysical, small-molecule microarray, 635/667 nm fluorescence, primary screen (AID 1142); conditions: 635 nm fluorescence, higher = more signal;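 note: fluorescence read at 667 nm with signal to noise per printed feature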
# [2] = ATP-based viability of Huh7 replicon cells – cell-based, CellTiter-Glo luminescence, basal, 48 h, cytotoxicity control for HCV replication inhibitor project, primary screen (AID 1143); conditions: higher = more signal, called active from +8 up or from −8 down;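 note: Huh7 hepatoma cells carrying a hepatitis C replication reporter with no stimulus; test concentration not given here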
# [3] = Pseudomonas biofilm growth suppression – PAO1 strain, BacTiter-Glo luminescence, LB-PBS, primary screen (AID 1144); conditions: P. aeruginosa PAO1 biofilm, 12 h, higher = more signal
# [4] = basal CRE-LacZ reporter activity in PC12 – cell-based, unstimulated, primary screen (AID 1145); conditions: no forskolin, luminescence, 4.5 h, higher = more signal, called active from +8 up or from −8 down
# [5] = forskolin-driven CRE-LacZ activity in PC12 – cell-based, CRE-LacZ reporter, forskolin-stimulated, primary screen (AID 1146); conditions: luminescence, 4.5 h, higher = more signal, called active from +8 up or from −8 down;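 note: PC12 cells with 6xCRE LacZ reporter stimulated by forskolin 10 µM; beta-galactosidase reporter signal reflecting CREB driven transcription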
# [6] = molecular target: Streptavidin (Streptomyces avidinii) (UniProt P22629); assay: compounds binding control protein streptavidin – biophysical, small-molecule microarray, 635/667 nm fluorescence, artefact control for SMM compound annotation, primary screen (AID 1147); conditions: higher = more signal;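 note: signal reflects streptavidin binding to arrayed compounds as a control protein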
# Sequence of Streptavidin (Streptomyces avidinii) (P22629 whole entry, looked up): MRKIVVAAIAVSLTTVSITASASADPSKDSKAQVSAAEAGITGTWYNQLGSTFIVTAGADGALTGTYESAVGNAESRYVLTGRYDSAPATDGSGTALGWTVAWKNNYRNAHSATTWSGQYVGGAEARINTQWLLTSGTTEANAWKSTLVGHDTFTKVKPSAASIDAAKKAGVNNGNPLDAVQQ
# [7] = probe aInhba binding on compound microarray – biochemical, small-molecule microarray, 635/667 nm fluorescence, primary screen (AID 1148); conditions: higher = more signal;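 note: score merges 667nm spot fluorescence with signal-to-noise for antibody binding to printed compounds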
# Torsin-1A (Homo sapiens) [8] = molecular target: Torsin-1A (Homo sapiens) (UniProt O14656); assay: TOR1A wild-type binding on microarray – cell lysate, small-molecule microarray, lysate, 635/667 nm, primary screen (AID 1149); conditions: COS7 hTOR1A-WT lysate, 635 nm fluorescence, higher = more signal
# Sequence of Torsin-1A (Homo sapiens) (O14656 whole entry, looked up): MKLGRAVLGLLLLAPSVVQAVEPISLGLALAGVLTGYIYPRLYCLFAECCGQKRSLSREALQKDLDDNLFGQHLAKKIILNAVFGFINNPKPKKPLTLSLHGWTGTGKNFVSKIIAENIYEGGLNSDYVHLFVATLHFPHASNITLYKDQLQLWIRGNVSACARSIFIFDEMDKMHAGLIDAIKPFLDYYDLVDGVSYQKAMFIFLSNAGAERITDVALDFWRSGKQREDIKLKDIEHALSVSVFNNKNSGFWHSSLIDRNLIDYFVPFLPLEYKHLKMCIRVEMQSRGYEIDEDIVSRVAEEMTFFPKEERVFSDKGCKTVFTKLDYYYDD
# Torsin-1A (Homo sapiens) [9] = molecular target: Torsin-1A (Homo sapiens) (UniProt O14656); assay: torsin A mutant lysate binding on microarrays – cell lysate, small-molecule microarray, COS7 lysate, 635/667 nm fluorescence, primary screen (AID 1150); conditions: COS7 hTOR1A mutant lysate, 635 nm fluorescence, higher = more signal;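 note: score pools 667 nm emission and signal to noise measuring lysate protein binding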
# [10] = system: Sonic hedgehog protein (Shh); assay: Sonic hedgehog microarray binding compounds – biochemical, small-molecule microarray, 635/667 nm fluorescence, primary screen (AID 1151); conditions: 635 nm fluorescence, higher = more signal;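 note: Shh protein binding to compounds spotted on small-molecule microarray slides; score combines spot fluorescence intensity with signal-to-noise across triplicate slides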
# [11] = optical density shifts of acrAB sulA E. coli – strain DRC41, OD650, 48 h, E. coli filamentation inducer project, primary screen (AID 1152); conditions: higher = more signal, called active from +8 up or from −8 down;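 note: E. coli MC1000 strain DRC41 lacking acrAB efflux pump and sulA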
# [12] = probe aLefty1 binding on compound microarray – biochemical, small-molecule microarray, 635/667 nm fluorescence, primary screen (AID 1153); conditions: higher = more signal;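 note: score merges spot fluorescence with signal-to-noise ratio from the scanned slide images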
# [13] = plasmodial surface anion channel blockers, osmotic lysis – cell-based, P. falciparum Indochina, OD700, 1 h, primary screen (AID 1154); conditions: P. falciparum Indochina infected RBC osmotic lysis, higher = more signal, called active from +8 up or from −8 down
# [14] = plasmodial surface anion channel blockers, osmotic lysis – cell-based, P. falciparum Indochina, OD700, 2 h, primary screen (AID 1155);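 note: lysis reports solute entry through the parasite surface anion channel PSAC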; conditions: P. falciparum Indochina infected erythrocytes, higher = more signal, called active from +8 up or from −8 down
# [15] = changes in parasitized red cell lysis, either direction – P. falciparum Indochina, OD700, 3 h, PSAC antagonist project, primary screen (AID 1156); conditions: P. falciparum-infected erythrocytes, osmotic lysis, higher = more signal, called active from +8 up or from −8 down
# [16] = plasmodial surface anion channel blockers, osmotic lysis – cell-based, P. falciparum Indochina, OD700, 18 h, primary screen (AID 1157); conditions: P. falciparum Indochina infected erythrocytes, osmotic lysis OD700, 18 h; higher = more signal, called active from +8 up or from −8 down
# [17] = S6 kinase pathway phospho-S6 level changes – cell-based, A549, cytoblot, luminescence, serum-stimulated, primary screen (AID 1158); conditions: 5 h, higher = more signal;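 note: serum-stimulated A549 lung adenocarcinoma cells; signal is phosphorylated S6 detected by cytoblot immunostaining with HRP secondary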
# [18] = molecular target: NADPH oxidase 2 (Homo sapiens) (UniProt P04839); assay: compounds shifting NOX2 Amplex Red fluorescence – cell-based, HEK293-NOX2, PMA-stimulated, NOX inhibitor project, primary screen (AID 1159); conditions: 45 min, higher = more signal, called active from +8 up or from −8 down; note: test concentration not given here
# Sequence of NADPH oxidase 2 (Homo sapiens) (P04839 whole entry, looked up): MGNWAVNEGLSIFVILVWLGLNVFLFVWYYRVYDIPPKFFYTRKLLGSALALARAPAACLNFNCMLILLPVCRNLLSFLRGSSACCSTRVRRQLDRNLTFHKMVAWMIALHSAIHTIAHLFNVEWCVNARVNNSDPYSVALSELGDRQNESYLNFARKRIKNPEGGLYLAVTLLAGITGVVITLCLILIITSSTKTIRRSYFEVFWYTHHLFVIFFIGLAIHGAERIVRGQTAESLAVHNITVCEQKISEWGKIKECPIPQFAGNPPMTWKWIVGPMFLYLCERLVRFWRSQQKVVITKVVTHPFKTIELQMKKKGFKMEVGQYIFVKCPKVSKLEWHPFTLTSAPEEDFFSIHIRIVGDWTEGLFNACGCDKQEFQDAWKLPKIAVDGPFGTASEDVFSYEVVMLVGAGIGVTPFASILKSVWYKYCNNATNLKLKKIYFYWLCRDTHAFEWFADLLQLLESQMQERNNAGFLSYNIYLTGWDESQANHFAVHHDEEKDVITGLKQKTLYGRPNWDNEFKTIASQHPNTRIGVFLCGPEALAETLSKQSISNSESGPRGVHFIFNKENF
# [19] = molecular target: NADPH oxidase 4 (Homo sapiens) (UniProt Q9NPH5); assay: compounds shifting NOX4 Amplex Red fluorescence – cell-based, HEK293-NOX4, tetracycline-induced, NOX inhibitor project, primary screen (AID 1160); conditions: HEK293-NOX4, Amplex Red H2O2 fluorescence, 45 min; higher = more signal, called active from +8 up or from −8 down
# Sequence of NADPH oxidase 4 (Homo sapiens) (Q9NPH5 whole entry, looked up): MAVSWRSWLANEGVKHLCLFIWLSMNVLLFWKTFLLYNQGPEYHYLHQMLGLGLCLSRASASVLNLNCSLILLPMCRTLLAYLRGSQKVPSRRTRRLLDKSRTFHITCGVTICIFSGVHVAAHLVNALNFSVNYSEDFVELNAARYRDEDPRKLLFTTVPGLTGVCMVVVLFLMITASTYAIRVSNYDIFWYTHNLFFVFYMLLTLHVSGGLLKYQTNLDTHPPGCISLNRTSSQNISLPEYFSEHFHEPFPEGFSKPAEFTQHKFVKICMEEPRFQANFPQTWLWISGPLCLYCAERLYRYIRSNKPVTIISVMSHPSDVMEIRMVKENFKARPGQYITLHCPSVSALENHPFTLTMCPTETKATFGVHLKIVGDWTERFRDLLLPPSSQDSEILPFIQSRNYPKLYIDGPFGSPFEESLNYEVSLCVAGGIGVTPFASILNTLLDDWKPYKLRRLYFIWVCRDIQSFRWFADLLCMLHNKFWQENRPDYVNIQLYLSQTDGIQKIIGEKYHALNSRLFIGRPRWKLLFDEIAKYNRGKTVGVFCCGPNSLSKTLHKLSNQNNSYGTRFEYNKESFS
# [20] = molecular target: NADPH oxidase 5 (Homo sapiens) (UniProt Q96PH1); assay: compounds shifting NOX5 Amplex Red fluorescence – cell-based, HEK293-NOX5, NOX inhibitor project, primary screen (AID 1161); conditions: HEK293-NOX5, ionomycin, 45 min, higher = more signal
# Sequence of NADPH oxidase 5 (Homo sapiens) (Q96PH1 whole entry, looked up): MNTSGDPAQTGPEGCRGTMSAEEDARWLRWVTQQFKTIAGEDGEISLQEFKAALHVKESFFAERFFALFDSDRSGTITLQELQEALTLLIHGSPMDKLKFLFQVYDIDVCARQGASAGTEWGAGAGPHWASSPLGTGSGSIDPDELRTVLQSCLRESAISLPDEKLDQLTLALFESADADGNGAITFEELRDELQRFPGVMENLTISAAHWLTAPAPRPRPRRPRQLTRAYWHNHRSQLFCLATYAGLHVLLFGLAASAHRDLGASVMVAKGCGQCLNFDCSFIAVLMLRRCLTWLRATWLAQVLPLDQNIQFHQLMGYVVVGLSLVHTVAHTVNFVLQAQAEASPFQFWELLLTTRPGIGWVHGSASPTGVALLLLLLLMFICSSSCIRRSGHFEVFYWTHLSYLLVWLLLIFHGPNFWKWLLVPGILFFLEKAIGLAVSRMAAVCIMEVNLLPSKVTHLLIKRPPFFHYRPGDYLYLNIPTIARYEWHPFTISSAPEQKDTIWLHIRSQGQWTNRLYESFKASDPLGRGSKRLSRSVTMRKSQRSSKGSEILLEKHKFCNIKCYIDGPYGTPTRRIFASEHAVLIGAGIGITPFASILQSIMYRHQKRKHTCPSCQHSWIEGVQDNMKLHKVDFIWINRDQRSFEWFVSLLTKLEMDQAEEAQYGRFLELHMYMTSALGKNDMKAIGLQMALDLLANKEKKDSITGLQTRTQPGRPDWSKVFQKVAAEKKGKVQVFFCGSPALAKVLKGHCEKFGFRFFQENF
Compound,composite z-score [1],z-score [2],z-score [3],z-score [4],z-score [5],composite z-score [6],composite z-score [7],composite z-score (Torsin-1A (Homo sapiens) [8]),composite z-score (Torsin-1A (Homo sapiens) [9]),composite z-score [10],z-score [11],composite z-score [12],z-score [13],z-score [14],z-score [15],z-score [16],z-score [17],z-score [18],z-score [19],z-score [20]
COC(=O)[C@@]1(Cc2ccc(F)cc2)[C@H]2c3cc(C(=O)N(C)C)n(C)c3C[C@H]2CN1C(=O)c1ccccc1,0.418,-0.771 (inactive),-0.259 (inactive),0.0007 (inactive),-0.339 (inactive),0.069,0.395,-0.0772,0.814,-0.34,-1.18 (inactive),0.113,0.404 (inactive),0.149 (inactive),-0.898 (inactive),0.545 (inactive),-0.8,0.323 (inactive),-0.0748 (inactive),-0.552
CC1CC/C=C\[C@H]2OC34C=CCN(c5ccc6ccccc6c5)C(=O)[C@H]3N(C(C)CO)C(=O)[C@@H]4C2C(=O)O1 (stereo not given in full),-0.786,-0.0174 (inactive),0.282 (inactive),-0.0899 (inactive),-0.0752 (inactive),-0.926,-0.0933,-0.538,-1.15,-0.254,-0.114 (inactive),-0.0933,0.856 (inactive),0.222 (inactive),0.927 (inactive),0.233 (inactive),-0.347,0.995 (inactive),-0.181 (inactive),1.58
[N-]=[N+]=Nc1ccccc1[C@@H]1OC(c2ccc(OCCCO)cc2)=N[C@]1(Cc1ccccc1)C(=O)NCCN1CCOCC1,0.458,-5.28 (inactive),-0.528 (inactive),0.4 (inactive),-1.37 (inactive),1.29,0.347,0.612,1.25,-0.368,0.146 (inactive),0.142,30.2 (active),26.5 (active),3.9 (inactive),1.92 (inactive),1.39,-3.29 (inactive),-1.23 (inactive),-2.13
CC1CC/C=C\[C@H]2OC34C=CCN(c5ccc(Cl)cc5)C(=O)[C@H]3N(CCCCCCO)C(=O)[C@]4(C)C2C(=O)O1 (stereo not given in full),-0.765,0.641 (inactive),0.306 (inactive),1 (inactive),-0.446 (inactive),-0.963,-0.239,-2.03,-1.7,-0.12,0.348 (inactive),0.0999,-0.108 (inactive),-0.36 (inactive),-0.0544 (inactive),0.0625 (inactive),-0.11,1.37 (inactive),0.37 (inactive),1.98
COc1ccc(C(=O)Nc2cccc(CN3C(=O)[C@]4(O[C@H](CC(=O)N5Cc6ccccc6C[C@H]5CO)[C@@H]([Si](C)(C)c5ccc(OC)cc5)[C@@H]4C)c4ccccc43)c2)cc1,0.711,-3.89 (inactive),0.269 (inactive),-1.07 (inactive),-0.442 (inactive),-0.266,0.114,0.671,0.701,2.19,1.66 (inactive),0.423,4.02 (inactive),1.49 (inactive),0.887 (inactive),1.04 (inactive),0.568,0.0795 (inactive),0.701 (inactive),2.01
CCN(CC)c1ccc(N2CC=CC34O[C@@H]5C=CCCOC(=O)C5[C@H]3C(=O)N(C(C)CO)[C@@H]4C2=O)cc1 (stereo not given in full),-0.188,0.0396 (inactive),1.25 (inactive),1.01 (inactive),-0.0386 (inactive),-0.638,0.166,0.0632,-0.194,1.53,-0.627 (inactive),0.138,3.66 (inactive),0.493 (inactive),0.988 (inactive),0.353 (inactive),-0.465,-0.748 (inactive),0.447 (inactive),0.772
COC(=O)[C@]1(Cc2ccccc2)N=C(c2ccc(OCCCO)cc2)O[C@@H]1c1ccccc1CN=[N+]=[N-],0.239,-5.39 (inactive),-1.19 (inactive),2.31 (inactive),-1.5 (inactive),-0.304,0.233,-0.133,0.104,0.895,-1.03 (inactive),0.25,27.2 (active),24.7 (active),0.765 (inactive),4.7 (inactive),0.614,-4.51 (inactive),-1.36 (inactive),-2.36
CN(C)CCCCNC(=O)[C@H]1C[C@H]2C(=O)NCC(=O)N2[C@H]1c1ccc(O)cc1,-0.311,0.153 (inactive),0.0384 (inactive),-0.943 (inactive),-0.489 (inactive),-0.761,-0.344,-0.0276,1.07,1.57,0.327 (inactive),-0.417,2.9 (inactive),0.552 (inactive),0.447 (inactive),0.3 (inactive),-0.468,1.06 (inactive),1.09 (inactive),1.18
CCOC(=O)C1=C[C@@H](C(C)(C)C)N(S(=O)(=O)c2ccc(C)cc2)[C@H]1c1ccc(C#N)cc1,0.327,-3.61 (inactive),0.261 (inactive),-0.228 (inactive),0.624 (inactive),0.948,0.0785,0.855,1.57,-0.264,-1.02 (inactive),0.337,3.01 (inactive),1.33 (inactive),-0.217 (inactive),0.905 (inactive),-0.561,-0.642 (inactive),-0.508 (inactive),1.11
NCCCCCCNC(=O)[C@@H]1C[C@@H]2C(=O)N3CCC[C@H]3C(=O)N2[C@@H]1c1cccc(OCCO)c1,0.587,-0.182 (inactive),0.884 (inactive),-0.386 (inactive),-1.43 (inactive),0.56,-0.024,2.21,1.07,0.513,1.82 (inactive),0.012,4.29 (inactive),-0.643 (inactive),1.53 (inactive),-1.8 (inactive),-0.0015,1.62 (inactive),1.42 (inactive),0.99
COc1ccc([Si](C)(C)[C@H]2[C@H](CC(=O)N3Cc4ccccc4C[C@H]3CO)O[C@@]3(C(=O)N(c4ccccc4)c4ccccc43)[C@@H]2C)cc1,0.479,-5.64 (inactive),0.449 (inactive),3.6 (inactive),-1.16 (inactive),0.968,0.0342,1.57,0.862,2.04,0.968 (inactive),0.701,11.9 (active),2.16 (inactive),1.24 (inactive),1.09 (inactive),1.35,-1.56 (inactive),-0.499 (inactive),-2.51
COC(=O)[C@]1(CCC(=O)OC(C)(C)C)N=C(c2ccc(OCCCO)cc2)O[C@@H]1c1ccccc1N=[N+]=[N-],0.827,-2.64 (inactive),-0.192 (inactive),0.834 (inactive),0.154 (inactive),-0.0444,-0.0658,0.154,0.0612,0.886,-0.725 (inactive),0.0591,30.9 (active),25.9 (active),1.64 (inactive),5.32 (inactive),-0.328,-1.41 (inactive),-0.601 (inactive),-2.4
O=C1O[C@H](Cc2ccccc2)[C@@H]2[C@H]3C=CCCC=C3CN2[C@H]1Cc1ccc(O)cc1,-0.311,-0.0514 (inactive),-0.818 (inactive),-0.0546 (inactive),1.11 (inactive),-0.0955,0.214,-0.2,-0.632,-0.282,0.676 (inactive),0.0811,3.72 (inactive),0.0962 (inactive),0.0059 (inactive),0.157 (inactive),-0.253,-2.69 (inactive),-1.58 (inactive),-1.3
[N-]=[N+]=Nc1ccccc1C[C@]1(C(=O)N2CCOCC2)N=C(c2ccc(OCCCO)cc2)O[C@H]1c1ccccc1N=[N+]=[N-],0.936,-4.16 (inactive),-0.781 (inactive),0.0686 (inactive),-2.38 (inactive),1.79,0.0757,1.32,0.946,1.76,1.76 (inactive),0.15,30.7 (active),25.3 (active),1.18 (inactive),6.73 (inactive),2.28,-2.86 (inactive),0.383 (inactive),-2.57
CC(=O)c1ccc(C(O)C2C=CC3C(=O)N(c4ccccc4)C(=O)C3N2Nc2ccc(C(C)C)cc2)cc1 (stereo not given),0.0129,-1.16 (inactive),-0.853 (inactive),1.4 (inactive),-0.17 (inactive),1.43,0.361,-0.127,0.135,0.295,-1.08 (inactive),0.281,12.7 (active),3.03 (inactive),1.42 (inactive),1.47 (inactive),-0.617,-1.6 (inactive),-1.6 (inactive),-2.08
CC1CC/C=C\[C@H]2OC34C=CCN(C(C)(C)C)C(=O)[C@H]3N(CCCO)C(=O)[C@@H]4C2C(=O)O1 (stereo not given in full),-0.0437,-0.032 (inactive),1.08 (inactive),0.203 (inactive),-0.539 (inactive),-0.561,-0.128,0.62,2.01,-0.757,0.0581 (inactive),-0.0954,-0.022 (inactive),0.571 (inactive),-0.857 (inactive),0.235 (inactive),0.337,0.78 (inactive),-2.14 (inactive),1.25
COC(=O)C1(Cc2ccccc2)C=C2C(=C(C)C(=O)C2C)CN1 (stereo not given),0.266,-0.723 (inactive),0.454 (inactive),0.0075 (inactive),0.727 (inactive),0.621,0.155,0.103,0.0914,-0.691,-0.492 (inactive),0.695,0.756 (inactive),-0.425 (inactive),-0.662 (inactive),-1.2 (inactive),2.47,0.436 (inactive),-0.568 (inactive),-4
